ELG1 genotoxic – genotoxicity induction in ELG1-luciferase HEK293T cells; Potency, µM (highest dose often 46 µM), without a hit: at the top dose activity change, positive = activation, usual class: activators; HEK293T ELG1-luciferase reporter, luminescence, 16 h; 330,000 compounds, 1.3% hits; further: % of control where 0% means no effect; nearly all actives have a fitted effect of over 60% in size
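HEK293T cells expressing luciferase-tagged ELG1 were treated with compound or DMSO for 16 hr at 37°C. Luciferase activity was then read after 30 min with ONE-Glo at room temperature; rising signal flags genetic stress.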
SMN2 splice up – increases expression of the SMN2 splice variant | HEK293 SMN2-luciferase splicing reporter, luminescence, 30-36 h | AID 1458 | 210,000 compounds, 2.8% hits | Potency, µM (highest dose often 46.1 µM), for inactives: at the highest dose activity change, positive = activation, usual class: activators; further: % of control where 0% means no effect; nearly all actives have a fitted effect of over 55% in size
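HEK293 cells carry an SMN2 minigene-luciferase reporter in which exon 7 inclusion puts luciferase in frame. Cells were seeded at 2000 cells/well, attached for 10-12 hours, then exposed to compounds for 30-36 hours at 37C before ONE-Glo luminescence.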
FLuc modulator – counter-screen for miR-21 project: firefly luciferase inhibitors or activators; P08659; purified FLuc, Km substrates, luminescence inhibition; Potency, µM (series often up to 57.5 µM), inactives show at the top dose activity change, negative = inhibition, actives largely listed as inhibitors; 360,000 compounds, 6.9% hits;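 further: plate controls were vehicle for no effect and reference inhibitor for full effect; nearly all actives have a fitted effect of over 55% in size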
Target sequence (P08659 whole entry, looked up): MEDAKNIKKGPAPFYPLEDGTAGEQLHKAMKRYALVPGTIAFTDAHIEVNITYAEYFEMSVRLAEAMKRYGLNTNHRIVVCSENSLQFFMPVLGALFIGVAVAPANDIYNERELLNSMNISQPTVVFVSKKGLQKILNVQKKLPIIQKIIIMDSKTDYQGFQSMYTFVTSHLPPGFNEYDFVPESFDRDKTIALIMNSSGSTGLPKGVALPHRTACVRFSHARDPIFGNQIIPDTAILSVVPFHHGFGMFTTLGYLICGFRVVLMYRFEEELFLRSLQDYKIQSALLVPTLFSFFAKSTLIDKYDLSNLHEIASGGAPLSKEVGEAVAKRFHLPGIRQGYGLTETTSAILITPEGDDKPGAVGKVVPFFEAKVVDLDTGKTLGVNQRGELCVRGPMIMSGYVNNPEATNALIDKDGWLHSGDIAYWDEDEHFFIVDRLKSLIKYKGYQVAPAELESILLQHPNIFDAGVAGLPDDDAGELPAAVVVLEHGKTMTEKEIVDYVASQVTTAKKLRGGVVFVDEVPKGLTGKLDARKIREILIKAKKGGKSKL
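Biochemical qHTS of compounds, final roughly 60 µM downward over six points, against 10 nM purified firefly luciferase using Km concentrations of substrates (10 uM D-luciferin, 10 uM ATP) in Tris acetate pH 7.5 buffer; luminescence output.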
Rab9 prom act – activators of Rab9 promoter; Huh7 Rab9 promoter-luciferase reporter, luminescence, 24 h; Potency, µM (doses to about 9.22 µM), without a hit: at the highest dose activation, negative = inhibition, hits mostly activators; 320,000 compounds, 2.8% hits; further: % of control where 0% means no effect; nearly all actives have a fitted effect of over 60% in size
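Quantitative HTS format; Huh7 Rab9-luciferase reporter cells (1500/well) receive compound 2 h post-plating, incubate 24 h at 37 °C, then get luciferase reagent for 10 min before luminescence reading.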
NPC1 prom act – NPC1 promoter activation; Huh7 NPC1 promoter luciferase reporter, 24 h; Potency, µM (doses to about 9.22 µM), inactives show at the highest dose activation, most hits filed as activators; 320,000 compounds, 2.4% hits; further: % of control where 0% means no effect; nearly all actives have a fitted effect of over 60% in size
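Huh7 cells stably carrying NPC1 promoter–luciferase, plated in Opti-MEM with 10% FBS for 2 h, were exposed to compound in DMSO for 24 h at 37 °C; luciferase reagent was added for 10 min and luminescence read.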
Luc counter – Kinase-Glo luciferase inhibition (counter-screen); Q27757; Kinase-Glo luciferase, ATP luminescence, 8 min; Potency, µM (doses to about 38.3 µM), for inactives: top-dose activity change, negative = inhibition, actives largely listed as inhibitors; 200,000 compounds, 0.28% hits; AID 1379; further: on the % scale 0 is the no-effect control and ±100 the full control effect; nearly all actives have a fitted effect of over 60% in size
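Compounds were added to a substrate mix at pH 7.2 (50 mM imidazole, 10 uM ATP, within the enzyme's linear range), followed by Kinase-Glo detection reagent; luminescence was measured after 8 minutes at ambient temperature.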
* marks the source's active call; other numbers are inactive results; u = inconclusive; x = no result given; [ ] = dose if it differs, or a comment. A selection: hits, their analogues and other compounds. The true share with any hit is near 7.5%. The call rests on the fitted dose curve; in most records, active means well fitted curve in the direction sought with a large enough effect; inconclusive means small, poorly fitted or top-dose-only effect, or another doubt; inactive means no such curve, though single readings can be large; an effect the other way counts as inactive or inconclusive. Potency means the concentration at half of the fitted maximal effect.

SMILES	ELG1 genotoxic	SMN2 splice up	FLuc modulator	Rab9 prom act	NPC1 prom act	Luc counter
COc1cccc(/C=C2/Oc3ccccc3N(CC(=O)NCC3CCCO3)C2=O)c1 (stereo unspecified)	-6%	x	9.5µM*	3%	0%	x
O=C(COc1ccc(Cl)cc1)Nc1ccc(C(=O)OCc2cc(=O)n3ccsc3n2)cc1	x	x	-6%	x	x	x
O=C(NCCc1ccc(Cl)cc1)c1ccc2c(c1)N(Cc1cccc(Cl)c1)C(=O)c1ccccc1S2(=O)=O	x	x	0%	x	x	x
COc1ccc(NC(=O)c2cc3c(-c4ccc(OC)c(OC)c4)nn(C)c3s2)cc1OC	-2%	4%	11µM*	-1%	0%	-1%
Cc1[nH]n(C(N)=S)c(=O)c1N=Nc1cccc(C(F)(F)F)c1	5%	x	9.5µM*	19%[1.84 µM]	4µM*	x
CCOCCCNC(=O)c1cc2c(s1)-c1ccccc1SC2	2%	x	17µM*	5%	1%	x
CCCC(=O)Nc1ccc(-c2nc3cc(C)ccc3o2)cc1	u	1.3µM*	0.54µM*	0.5µM*	0.5µM*	0%
COc1ccc(C(=O)Nc2ccc3oc(-c4ccc5ccccc5c4)nc3c2)cc1Br	x	-7%	u	x	x	x
COc1ccc(-n2c(C)cc(C(=O)COC(=O)c3cc(NC(=O)c4cccs4)c(OC)c(OC)c3)c2C)cc1	-5%	-2%	0%	-1%	-7%	2%
O=C(N/N=C/c1ccc([N+](=O)[O-])o1)c1cn(-c2ccccc2)nc1-c1ccc(Cl)cc1	7%	-9%	2%	3%	-7%	0%
Cc1csc(NC(=O)c2cncc(Br)c2)n1	u	13µM*	9.5µM*	1.1µM*	2.8µM*	-2%
COc1ccc(C(=O)Nc2cc(OC)cc(OC)c2)cc1	u	25µM*	4.8µM*	1.8µM*	2µM*	-30%
CC(=O)Nc1cccc(-c2cc(C)c3cc4c(cc3n2)OCO4)c1	u	x	8.5µM*	30%	u	x
Cc1nn2c(-c3ccc(Cl)cc3)ccnc2c1-c1ccccc1	8%	-5%	8.5µM*	22%	u	-1%
Cc1cc(C)c(S(=O)(=O)NCCc2cc3ccc(C)cc3[nH]c2=O)c(C)c1	x	2%	-2%	x	x	x
CCCOc1ccc(N2C(=O)CC(SCC(N)C(=O)OCC)C2=O)cc1 (stereo unspecified)	-1%	x	4%	0%	-3%	x
CC(=O)Nc1ccc(NC(=O)c2ccc3c(c2)CCN3S(=O)(=O)c2ccc(C)cc2)cc1	x	6%	0%	x	x	x
CC(C)(C)c1ccc(C(=O)N2CCC(C(=O)NCc3ccco3)CC2)cc1	6%	2.5µM*	-18%	11%	10%	-1%
CCc1ccc(/C=C2/C(=O)NC(=O)N2C(C)=O)cc1	12%	x	8.5µM*	28%	15%	x
COC(=O)c1c(NC(=O)c2ccco2)sc(C)c1C	4%	u	1%	-3%	9%	6%
O=C(c1cc(-c2ccc(Cl)c(Cl)c2)on1)N1CCCC1	u	11µM*	-17%	2.2µM*	3.5µM*	-1%
C/C(=N\NC(=O)c1ccccc1O)c1cccc(NC(=O)c2ccccc2)c1	2%	x	11µM*	11%	25%	x
CCOC(=O)c1[nH]c(C)c(C(=O)Nc2ccccc2C)c1C	u	28%	-6%	-32%	-27%	3%
COc1ccc(/C=N/NC2=NCCCCC2)c(OC)c1	3%	u	17µM*	9%	8%	5%
CC(C)c1ccc(NC(=O)c2n[nH]c(=O)c3ccccc23)cc1	u	5.6µM*	-1%	1.6µM*	u	-3%
SMILES	ELG1 genotoxic	SMN2 splice up	FLuc modulator	Rab9 prom act	NPC1 prom act	Luc counter
Cc1ccc(OC(=O)c2cccc([N+](=O)[O-])c2)c(-n2nc3ccccc3n2)c1	u	13µM*	u	2.8µM*	3.5µM*	0%
O=C(CSc1cn(CC(=O)N2CCCCC2)c2ccccc12)NCc1ccc(F)cc1	x	x	-10%	x	x	x
CCOC(=O)Cn1nc(NC(=O)c2ccc(C(=O)OC)cc2)cc1C	18%	x	11µM*	17%	u	x
Cc1cccc(C(=O)N[C@H](C(=O)Nc2ncc(C)s2)C(C)C)c1	u	14µM*	-9%	-31%	-21%	4%
COc1ccc(S(=O)(=O)NCCc2csc(-c3cccc(F)c3)n2)cc1OC	x	x	-7%	x	x	x
CCOc1ccc2c(c1)nc(SCC(=O)c1cccs1)n2C	u	23%	12µM*	25%	u	-3%
Cc1cc(C(=O)Nc2cccc(O)c2)c(C)o1	u	23%	u	-3%	7%	-5%
O=C(O)c1ccccc1C(=O)Nc1ccc(Oc2ccccc2)cc1	1%	x	27µM*	1%	0%	x
COc1cc(/C=N/Nc2ccc(Cl)c(C(=O)O)c2)ccc1OC(=O)c1cccs1	11%	17%	24µM*	u	22%	-1%
O=C(N/N=C/C1CC2CCC1C2)c1c[nH]c2ccccc12 (stereo unspecified)	-1%	x	4.8µM*	-4%	0%	-3%
CC(C)CC(=O)Nc1cccc(-c2nc3ccccc3[nH]2)c1	-2%	u	17µM*	-6%	2%	x
COc1cccc(-c2nc3c(C#N)c[nH]n3c2NC2CCCC2)c1OC	x	x	-16%	x	x	x
O=C(/C=C/Sc1ccccc1)c1ccccc1	u	15%	0.43µM*	13%	2%	-16%
CCOC(=O)c1c(C)[nH]c(C(=O)COC(=O)c2oc3ccccc3c2C)c1C	3%	-10%	2%	-2%	4%	-3%
CCOC(=O)c1cnc(Nc2nc3ccccc3o2)nc1C	x	-33%	0.38µM*	u	u	2µM*
Cc1c(Cl)cccc1NC(=O)C(C)n1nc(C)c2c(C)n(-c3ccccc3)nc2c1=O (stereo unspecified)	x	x	-12%	x	x	x
Cn1c(=O)oc2cc(S(=O)(=O)NC(CC(=O)O)c3cccc(Br)c3)ccc21 (stereo unspecified)	x	x	-9%	x	x	x
O=C(CN1C(=O)CCC1=O)c1ccc(-c2ccccc2)cc1	17%	4µM*	u	u	24%	-6%
COC(=O)C(Cc1ccccc1)NC(=O)c1ccc(C)cc1 (stereo unspecified)	-9%	-8%	6µM*	5%	-4%	9%
Cc1nn(C(C)C(=O)NCc2ccccc2Cl)c(=O)c2c1sc1ccccc12 (stereo unspecified)	-5%	-2%	-3%	-5%	2%	-3%
Cc1noc(C)c1COc1cccc(C(=O)Nc2ccc3c(c2)OCO3)c1	25%	26%	u	17%	5%	-8%
S=c1[nH]nc(-c2ccccc2)n1/N=C/c1ccc(-c2ccccc2Cl)o1	-8%	u	-6%	-3%	-5%	1%
CCOC(=O)c1sc(NC(=O)c2ccc3ncsc3c2)nc1C	2.3µM*	2.8µM*	0.95µM*	-37%	-33%	0%
O=C(Nc1cccc(S(=O)(=O)N2CCOCC2)c1)c1cc2c(s1)CCC2	-7%	-27%	15µM*	7%	9%	0%
Oc1ccccc1-c1cc(-c2ccccc2)no1	u	3.2µM*	0.85µM*	u	5.6µM*	-21%
O=C(COC(=O)c1cccc(S(=O)(=O)N2CCOCC2)c1)c1ccccc1	-3%	x	13µM*	-2%	-4%	x
